Results on nine compounds are retold here after PubChem BioAssay (NCI).

Each structure is given as a SMILES string. This is part of a sample that, as a whole, favours compounds with a hit. Of some 79,000 tested, about 15% had one in any assay. A number with no mark means an inactive call. Calls of active or inactive are those of the source. Rule as the data show it: active = growth inhibition above about 70%; inactive = the rest.

The nature of assay [1]: NCI Yeast Anticancer Drug Screen. Data for the rad50 strain (AID 155).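 Also: 0% = growth of vehicle-only cultures of the same strain.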 The note with it: S. cerevisiae rad50 strain growth inhibition, hits give high values. The method, boiled down:
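Compounds were tested on a yeast strain with an engineered DNA damage repair alteration; the reported value is growth inhibition normalised to vehicle treatment.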

Assay [2] is described as follows: NCI Yeast Anticancer Drug Screen. Data for the mec2-1 strain (AID 157). Particulars: S. cerevisiae mec2-1 strain, hits give high values. The method, boiled down: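 Strain: mec2-1 (DNA repair/cell cycle alteration). Compound exposure, then growth measured; inhibition expressed relative to vehicle.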
Assay [3] in a line: NCI Yeast Anticancer Drug Screen. Data for the sgs1 mgt1 strain (AID 161).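 Also: 0% = growth of cultures given vehicle only.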 Particulars: S. cerevisiae sgs1 mgt1 strain, hits give high values. An outline of the steps: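 Genetically altered yeast, compound exposure, growth inhibition relative to vehicle.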
A short description of assay [4]: NCI Yeast Anticancer Drug Screen. Data for the cln2 rad14 strain (AID 165).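 Also: 0% = growth equal to vehicle treated cultures.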 The note with it: S. cerevisiae cln2 rad14 strain, hits give high values. The method, boiled down: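 Compounds are applied to the cln2 rad14 yeast strain, and growth is then compared with that of vehicle-treated cultures to give inhibition.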
A short description of assay [5]: NCI Yeast Anticancer Drug Screen. Data for the bub3 strain (AID 167). Particulars: S. cerevisiae bub3 mutant strain, hits give high values. An outline of the steps:
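Growth of a checkpoint-deficient yeast mutant is measured after compound exposure. Values represent inhibition relative to vehicle.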

The nature of assay [6]: NCI Yeast Anticancer Drug Screen. Data for the mlh1 rad18 strain (AID 175). Particulars: S. cerevisiae mlh1 rad18 strain growth inhibition, hits give high values. The method, boiled down: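 Read-out is yeast growth inhibition, calculated against vehicle-only controls. The compound was applied to a strain engineered with DNA damage repair alterations.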
The mark [7] stands for this setting: at 5.0 µM (retest, dose inferred, filed as 0.5).
[8] abbreviates: at 50.0 µM (retest, dose inferred, filed as 5.0).

As for `C/C=C1\SC(=S)NC1=O`, the growth inhibition in assay [1] (setting [7]) was 25%; in assay [1] (setting [8]), 99% (active); in assay [1] (at 50.0 µM), 98.8% (active); in assay [2] (setting [7]) it was 11%; in assay [2] (setting [8]), 99% (active); in assay [2] (at 50.0 µM), 98.8% (active). Also, the growth inhibition in assay [3] (setting [7]) is 22%; in assay [3] (setting [8]), 98% (active); in assay [3] (at 50.0 µM), 99.2% (active); in assay [4] (setting [7]), 6%; in assay [4] (setting [8]), 98% (active); in assay [4] (at 50.0 µM), 95.9% (active). The growth inhibition in assay [5] (setting [7]) was 9%; in assay [5] (setting [8]) it was 98% (active); in assay [5] (at 50.0 µM), 98% (active); in assay [6] (setting [7]), 36%; in assay [6] (setting [8]), 99% (active); in assay [6] (at 50.0 µM) it was 99.3% (active).
In the case of `CN(C)c1c([N+](=O)[O-])cc(N2C(=O)C=CC2=O)cc1[N+](=O)[O-]`, the growth inhibition was 81% (active) in assay [1] (setting [7]); 91% (active) in assay [1] (setting [8]); 91.8% (active) in assay [1] (at 50.0 µM); 88% (active) in assay [2] (setting [7]); 98% (active) in assay [2] (setting [8]); 93.2% (active) in assay [2] (at 50.0 µM). The growth inhibition is 23% in assay [3] (setting [7]); 100% (active) in assay [3] (setting [8]); 93.8% (active) in assay [3] (at 50.0 µM); 50% in assay [4] (setting [7]); 99% (active) in assay [4] (setting [8]); 90.8% (active) in assay [4] (at 50.0 µM). Moreover, the growth inhibition in assay [5] (setting [7]) is 47%; in assay [5] (setting [8]), 96% (active); in assay [5] (at 50.0 µM), 92.3% (active); in assay [6] (setting [7]) it was 80% (active); in assay [6] (setting [8]) it was 96% (active); in assay [6] (at 50.0 µM), 90.7% (active).
As to `CN(C)CCNc1ccc(O)c2sc3ccccc3c(=O)c12`, the growth inhibition in assay [1] (setting [7]) is 0%; in assay [1] (setting [8]), 82% (active); in assay [1] (at 50.0 µM) it was 81.8% (active); in assay [2] (setting [7]) it was -6%; in assay [2] (setting [8]), 56%; in assay [2] (at 50.0 µM) it was 42.8%. Moreover, the growth inhibition in assay [3] (setting [7]) was -7%; in assay [3] (setting [8]), 70% (active); in assay [3] (at 50.0 µM) it was 48.1%; in assay [4] (setting [7]), -7%; in assay [4] (setting [8]), 19%; in assay [4] (at 50.0 µM), 30.6%. The growth inhibition was -9% in assay [5] (setting [7]); 3% in assay [5] (setting [8]); 33.4% in assay [5] (at 50.0 µM); -5% in assay [6] (setting [7]); 81% (active) in assay [6] (setting [8]); 51% in assay [6] (at 50.0 µM).
On to `CCOP(=O)(CCCOc1cc(Cl)c(Cl)cc1Cl)OCC`, for which the growth inhibition is 1% in assay [1] (setting [7]); 99% (active) in assay [1] (setting [8]); 98.7% (active) in assay [1] (at 50.0 µM); 2% in assay [2] (setting [7]); 99% (active) in assay [2] (setting [8]); 98.9% (active) in assay [2] (at 50.0 µM). The growth inhibition in assay [3] (setting [7]) is 14%; in assay [3] (setting [8]) it was 100% (active); in assay [3] (at 50.0 µM) it was 99% (active); in assay [4] (setting [7]), 7%; in assay [4] (setting [8]) it was 99% (active); in assay [4] (at 50.0 µM) it was 93.7% (active). Further, the growth inhibition was 6% in assay [5] (setting [7]); 99% (active) in assay [5] (setting [8]); 94.2% (active) in assay [5] (at 50.0 µM); 2% in assay [6] (setting [7]); 99% (active) in assay [6] (setting [8]); 98.6% (active) in assay [6] (at 50.0 µM).
As to `O=C(CCSCCC(=O)NNc1ccccc1)NNc1ccccc1`, the growth inhibition in assay [1] (setting [7]) was 4%; in assay [1] (setting [8]), 32%; in assay [1] (at 50.0 µM), 24.4%; in assay [2] (setting [7]), -1%; in assay [2] (setting [8]), 28%; in assay [2] (at 50.0 µM), 3.5%. The growth inhibition in assay [3] (setting [7]) is 4%; in assay [3] (setting [8]), 37%; in assay [3] (at 50.0 µM) it was 20.4%; in assay [4] (setting [7]), 6%; in assay [4] (setting [8]) it was 23%; in assay [4] (at 50.0 µM) it was 23.4%. The growth inhibition in assay [5] (setting [7]) is 7%; in assay [5] (setting [8]) it was 44%; in assay [5] (at 50.0 µM), -14.7%; in assay [6] (setting [7]) it was 15%; in assay [6] (setting [8]) it was 58%; in assay [6] (at 50.0 µM) it was 35.9%.
As for `O=S(=O)(c1ccc(O)cc1)c1ccc(Cl)cc1`, the growth inhibition was -8% in assay [1] (setting [7]); 38% in assay [1] (setting [8]); 44.3% in assay [1] (at 50.0 µM); -11% in assay [2] (setting [7]); 20% in assay [2] (setting [8]); 81.3% (active) in assay [2] (at 50.0 µM). In addition, the growth inhibition in assay [3] (setting [7]) was -5%; in assay [3] (setting [8]), 49%; in assay [3] (at 50.0 µM), 79.5% (active); in assay [4] (setting [7]), 4%; in assay [4] (setting [8]), 35%; in assay [4] (at 50.0 µM), 49.1%. Further, the growth inhibition is 0% in assay [5] (setting [7]); 46% in assay [5] (setting [8]); 56.2% in assay [5] (at 50.0 µM); 4% in assay [6] (setting [7]); 79% (active) in assay [6] (setting [8]); 48.2% in assay [6] (at 50.0 µM).
Turning to `O=C(O)c1cc2cc3ccccc3cc2cc1O`, the growth inhibition in assay [1] (setting [7]) is -1%; in assay [1] (setting [8]), 32%; in assay [1] (at 50.0 µM), 73.3% (active); in assay [2] (setting [7]) it was 2%; in assay [2] (setting [8]), 34%; in assay [2] (at 50.0 µM) it was 57.2%. In addition, the growth inhibition in assay [3] (setting [7]) is 3%; in assay [3] (setting [8]), 36%; in assay [3] (at 50.0 µM) it was 81% (active); in assay [4] (setting [7]), -1%; in assay [4] (setting [8]), 14%; in assay [4] (at 50.0 µM), 55.2%. Besides, the growth inhibition in assay [5] (setting [7]) is 0%; in assay [5] (setting [8]), 22%; in assay [5] (at 50.0 µM) it was 51.2%; in assay [6] (setting [7]) it was -1%; in assay [6] (setting [8]), 27%; in assay [6] (at 50.0 µM), 64.7%.
Turning to `OCC(CO)C1c2cccc3ccc4cccc1c4c23`, the growth inhibition in assay [1] (setting [7]) was 0%; in assay [1] (setting [8]) it was 30%; in assay [1] (at 50.0 µM), 64.5%; in assay [2] (setting [7]) it was -3%; in assay [2] (setting [8]), 24%; in assay [2] (at 50.0 µM), 17.8%. Moreover, the growth inhibition in assay [3] (setting [7]) was -2%; in assay [3] (setting [8]), 46%; in assay [3] (at 50.0 µM) it was 85.7% (active); in assay [4] (setting [7]) it was -6%; in assay [4] (setting [8]) it was 37%; in assay [4] (at 50.0 µM) it was 67.3%. For the same compound, the growth inhibition in assay [5] (setting [7]) is 13%; in assay [5] (setting [8]), 42%; in assay [5] (at 50.0 µM), 53.5%; in assay [6] (setting [7]), -4%; in assay [6] (setting [8]) it was 49%; in assay [6] (at 50.0 µM), 81.4% (active).
`CCCCCCCC/C=C1\CCC(CN(C)C)C1=O` (configuration not stated): the growth inhibition in assay [1] (setting [7]) was -2%; in assay [1] (setting [8]) it was 97% (active); in assay [1] (at 50.0 µM), 89.6% (active); in assay [2] (setting [7]) it was -35%; in assay [2] (setting [8]), 99% (active); in assay [2] (at 50.0 µM), 93.2% (active). In addition, the growth inhibition in assay [3] (setting [7]) is -13%; in assay [3] (setting [8]), 97% (active); in assay [3] (at 50.0 µM) it was 90.7% (active); in assay [4] (setting [7]), 8%; in assay [4] (setting [8]) it was 95% (active); in assay [4] (at 50.0 µM), 89.5% (active). The growth inhibition in assay [5] (setting [7]) was -23%; in assay [5] (setting [8]), 98% (active); in assay [5] (at 50.0 µM), 89.6% (active); in assay [6] (setting [7]) it was -19%; in assay [6] (setting [8]), 97% (active); in assay [6] (at 50.0 µM), 89.1% (active).
